A selection: hits, their analogues and other compounds. The true share with any hit is near 1.2%.
E-sel TNF inh: blocks E-selectin expression induced by TNF alpha; HUVEC TNFa-induced E-selectin immunofluorescence, high content; 0.71% of 120,000 active; AID 1246; inhibition, % at 2 µM;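 active means inhibition above the batch mean plus 3 SD, and confirmed as a hit on visual image review, cut at about 43% in these data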;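 further: 0% = TNF-stimulated DMSO wells and 100% = unstimulated control wells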
F-actin modifier: cytoskeleton assembly modification. HUVEC TNFa F-actin phalloidin imaging, high content. inhibition, % at 2 µM. 0.18% of 91,000 active;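 active means inhibition above the batch mean plus 3 SD and confirmed as a hit by visual image inspection, cut at about 30% in these data, passing the limit was not always enough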
VCAM1 TNFa inh: reduces TNF alpha induced VCAM1 expression in HUVEC | HUVEC TNFa-induced VCAM-1 immunofluorescence, high-content imaging | inhibition, % at 2 µM | 0.48% of 95,000 active | AID 802;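 active means inhibition above the batch mean plus 3 SD, with images confirmed as a hit by eye, cut at about 37% in these data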;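 further: 0% = TNF-stimulated DMSO wells and 100% = unstimulated control wells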
TNFa cytotox: toxic to HUVEC cells under TNF alpha stimulation | HUVEC TNFalpha-stimulated, Hoechst cell count, imaging | cell count reduction, % at 2 µM | 0.17% of 93,000 active | AID 848;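 active means cell count reduction exceeding the screen mean by over 5 SD, scaled to untreated wells per plate, cut at about 78% in these data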;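 further: cells counted after 24 h of TNF alpha exposure following the 1 h pretreatment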
* = called active by the depositor; ? = inconclusive; . = no result given.

SMILES	E-sel TNF inh	F-actin modifier	VCAM1 TNFa inh	TNFa cytotox
Cn1c(SCC(=O)NC2CC2)nnc1-c1ccco1	-7	.	.	.
CCC(=O)c1ccc(N2CCOCC2)c(F)c1	56*	-18	5	-14
COc1ccc(-c2cc(C(F)(F)F)n3nc(C(=O)Nc4cc(C)on4)cc3n2)cc1OC	8	-15	95*	-1
COCC(C)NC(=S)Nc1ccccc1[N+](=O)[O-] (stereo unspecified)	3	.	.	.
N=c1nc(N)nc2n1NC(c1ccc(F)cc1)=CS2	15	-16	55*	-2
O=C(NCc1ccco1)c1cnn2c1NC(c1ccccc1)CC2C(F)(F)F (stereo unspecified)	.	-18	-22	-8
COc1cccc(C(=O)COc2cccc(NC(=O)c3cccc([N+](=O)[O-])c3)c2)c1	19	4	49*	66
C=CCn1c(COc2ccc(Cl)cc2)nnc1SCC(=O)N/N=C/c1cccc(O)c1	-7	66*	6	-29
CCC(CC)C(=O)N(c1ccc(F)cc1)C1C=CS(=O)(=O)C1 (stereo unspecified)	.	-22	11	-33
C=CCNC(=O)NC(=O)COC(=O)CC(NC(N)=O)c1ccc(Cl)cc1 (stereo unspecified)	7	.	.	.
Cc1cc(-n2c(C)cc(C(=O)CN3C(=O)NC4(CCCCC4)C3=O)c2C)no1	11	0	-46	90*
COc1ccc(Cn2c(CCC(=O)O)nc3cccnc32)cc1	.	-16	93*	71
O=C(CS(=O)(=O)c1ccccc1)N1CCCCCC1	4	10	5	-12
O=c1cc(-c2ccc(F)cc2)oc2ccccc12	44*	4	14	-31
N#CCCn1cc(/C=N/NC(N)=S)c(-c2ccc(-c3ccccc3)cc2)n1	-14	.	.	.
CCN1C(=O)c2cccc3c(NC(=O)c4cccc(N5C(=O)CCC5=O)c4)ccc1c23	60*	-25	1	-18
Cc1ccc(C)c(NC(=O)c2ccccc2C(=O)c2ccccc2)c1	-59	.	.	.
COc1ccc(-n2nc3c(c2NC(=O)c2cc(Br)ccc2Cl)CS(=O)C3)cc1 (stereo unspecified)	83*	-6	-6	-2
Cc1ccc(-c2ccc(=O)n(CC(=O)NCc3ccco3)n2)cc1	-17	57	6	-22
Cn1c(SCC(=O)NC2CCCCC2)nnc1-c1cccc(N)c1	3	-11	54*	2
O=S(=O)(c1cccc(Cl)c1Cl)N1CCCCC1	19	-7	8	9
CCN1C/C(=C/c2ccc(OC)c(O)c2)C(=O)/C(=C/c2ccc(OC)c(O)c2)C1	60*	.	.	.
COc1ccc(-n2nc3c(c2NC(=O)c2ccc(Br)cc2)CS(=O)C3)cc1 (stereo unspecified)	.	-14	-3	13
Cn1nc(Oc2ncc(C(F)(F)F)cc2Cl)cc1C(F)(F)F	3	.	.	.
Cc1cc(N2CCCCC2)nc(NCc2ccccc2)n1	72*	-2	9	-10
SMILES	E-sel TNF inh	F-actin modifier	VCAM1 TNFa inh	TNFa cytotox
C=CCN1C(=O)/C(=C2/Sc3ccccc3N2CCCS(=O)(=O)O)SC1=S	-8	65*	0	-37
Cc1oc2c(C)c(O)ccc2c(=O)c1-c1cnn(-c2ccccc2)c1	59*	-18	13	-15
O=C(c1cnsn1)N1CCN(c2ccccc2)CC1	-8	20	-28	-5
Cc1cc2ncn(/N=C/c3ccc([N+](=O)[O-])o3)c2cc1C	.	24	4	-15
O=S(=O)(c1ccc(Br)s1)N1CCN(c2ccccc2)CC1	-4	36*	84*	20
Clc1ccc(-c2nnc(-c3ccco3)o2)cc1	77*	-1	-10	-12
COc1ccccc1-c1cc(C(F)(F)F)nc(S(=O)(=O)CCCC(=O)N2CCCCC2C)n1 (stereo unspecified)	.	21	71*	-15
Cn1c(NC(=O)C2c3ccccc3Oc3ccccc32)cc(=O)n(C)c1=O	17	-34	94*	65
CCSc1nc2ccccc2n1C(=O)/C=C\c1ccc(OC)c(OC)c1	-46	23	94*	22
CCOc1cc(C2CC(=O)N3CN(C4CCCCC4)CSC3=C2C#N)ccc1O (stereo unspecified)	.	2	38	82*
CSCCC(NC(=O)OCc1ccccc1)C(=O)O (stereo unspecified)	-18	18	97*	-24
CC(=O)c1cccc(NS(=O)(=O)N2CCCCC2)c1	81*	1	20	9
Cc1ccc(NC(=O)CCn2c(=O)oc3ccccc32)cc1	.	35	9	-30
C=CCNC(=S)NNC(=O)COc1cccc(Cl)c1	-5	14	-14	.
Cc1cccc2[nH]c(SCC(=O)N3CCOCC3)nc12	-31	.	.	.
CCOC(=O)N1CCc2c(sc3c2c(=O)n(Cc2ccccc2)c(=O)n3Cc2ccccc2F)C1	-16	.	.	.
COc1ccc(Cn2c(CCC(=O)Nc3ccc(C)cc3)nc3cccnc32)cc1	1	1	24	-15
Cc1ccccc1NC(=S)NNC(=O)c1csc2c1CCC(C)C2 (stereo unspecified)	-12	-21	15	-11
CCN1CCN(Cc2c(C)[nH]c3ccc(C(=O)OC)cc3c2=O)CC1	-15	8	96*	-26
COc1ccc(C(=O)/C=C/Nc2ccc([N+](=O)[O-])cc2C)cc1OC	.	-2	2	-4
Cc1cc(C)cc(NC(=O)CSc2nc(N)c(NC(=O)c3cccs3)c(=O)[nH]2)c1	-28	.	.	.
Cc1ccc2c(c1)c(-c1ccccc1)nc1nnnn12	-27	.	.	.
CN(C)c1ccnc(NCc2ccccc2)c1C#N	-30	8	-20	-1
COc1cc(S(=O)(=O)N(Cc2ccccc2)Cc2ccccn2)ccc1-n1cnnn1	20	-6	-1	-3
COc1ccc(-n2nnnc2S(=O)(=O)CC(=O)N2CCCCC2)cc1	82*	6	?	-18
SMILES	E-sel TNF inh	F-actin modifier	VCAM1 TNFa inh	TNFa cytotox
CC(=O)Nc1ccc(S(=O)(=O)N(C)c2ccccc2)cc1	-21	.	.	.
COc1ccc(C(=O)/C=C/Nc2ccc([N+](=O)[O-])cc2C)c(OC)c1	100*	3	-18	3
COc1cc(C2C(C#N)=C(N)Oc3c2oc(CO)cc3=O)cc(OC)c1OC (stereo unspecified)	100*	8	12	-17
CC(=O)C1=C(C)NC(SCc2cccc3ccccc23)=C(C#N)C1c1ccco1 (stereo unspecified)	67*	.	.	.
O=C(COc1ccc(/C=N/NC(=O)c2ccccc2)cc1)Nc1ccc([N+](=O)[O-])cc1	5	16	-2	-13
Cc1nnc(SCC(=O)Nc2c(C)n(C)n(-c3ccccc3)c2=O)n1Cc1ccccc1	-7	.	.	.
CCCOc1ccc(C(=O)C(CN2CCOCC2)c2ccccc2)cc1 (stereo unspecified)	18	-2	50*	-13
CSc1nnc2n(-c3ccccc3)c(=O)c3c4c(sc3n12)CCC4	-17	-11	58*	77
COc1ccc(OC)c(C2CC(=O)c3c([nH]c(C(=O)OC(C)C)c3C)C2)c1 (stereo unspecified)	12	7	41*	57
CC(C)N1CCc2[nH]c(=S)[nH]c(=O)c2C1	-19	.	.	.
COc1ccc2[nH]c(=O)c(CN(Cc3ccc4c(c3)OCO4)C(C)=O)cc2c1	0	36*	-5	35
Cn1nnc(NC(=O)c2ccccc2)n1	-29	0	-10	-18
Cc1ccc(SCC(=O)Nc2cccc(-c3nnc(-c4ccco4)o3)c2)cc1	32	18	6	-25
Cc1cc(C)c2nc(SCC(=O)N3CC(=O)Nc4ccccc43)c(C#N)cc2c1	-36	27	100*	89*
